Test results taken from PubChem BioAssay AID1224861 (National Center for Advancing Translational Sciences (NCATS), 2016).
Results filed as inconclusive are left out. A number with no mark means an inactive call. Calls of active or inactive are those of the source. Calls come from the whole dose curve; as a rule, active = well fitted cell-killing curve with a large enough effect; inconclusive = small, poorly fitted or top-dose-only effect, or effect the other way; inactive = flat fitted curve, though single readings scatter.

Assay: Compound cytotoxicity measured by an ATP content assay as a counter-screen for lead compounds in human astrocytes
Conditions: human astrocytes viability, ATP luminescence; series mostly up to 46.1 µM; activity change, negative = cytotoxicity: at the top concentration
Procedure: National Center for Advancing Translational Sciences [NCATS] Johns Hopkins University School of Medicine Florida State University Assay Overview: Many compounds can cause cytotoxicity at high compound concentrations. […] The compound cytotoxicity may also cause side effects or toxicity in human. Thus, the compound cytotoxicity needs to be measured in each cell type and each compound incubation time - same as these in the compound screening assay. The compound cytotoxicity can be measured by cell viability assays such as the ATP content assay. We use an ATP content assay kit for cell viability measurement. It measures ATP content (level) in human astrocytes using a luminescence readout that is proportional to viable cell numbers. Decrease in the luminescence signal after the compound treatment indicates reduced cell viability and cell death caused by compound treatment.
Assay Protocol Summary: The medium for astrocytes contains AM basal medium (ScienCell, Cat.# 1801), AGS (ScienCell, Cat.# 1801), 10% FBS, and 1% Pen/Strep. The ATP content assay kit (PerkinElmer, Cat.# 6016731) was used to determine cell viability. The reagent was reconstituted and prepared as described by the manufacturer. Cells were seeded in 384- or 1536-well assay plates and cultured at 37 C with 5% CO2 for 16 to 20 hours. The typical cell seeding density in the 1536-well plate assay is 350 cells/well in 3 ul medium for astrocytes in the tissue cultured treated/PDL coated plates. Compounds were added to cells and incubated for a specific time such as 6, 24, or 72 hours before addition of the reagent mixture of the ATP content assay kit at 1:1 ratio. After incubation at room temperature for 10 minutes, the luminescence intensity in assay plates was measured using a ViewLux plate reader (PerkinElmer). […] The percentage inhibitions of the decreased cell viability by small molecules were then calculated that indicate compound cytotoxicity.

SMILES | Potency | activity change, negative = cytotoxicity [%]
Cc1ccc([N+](=O)[O-])[c]2c1[O][Hg]2 | 3.08 µM (active) | 
O=c1c2ccccc2[se]n1-c1ccccc1 | 9.75 µM (active) | 
CC[n+]1c(-c2ccccc2)c2cc(N)ccc2c2ccc(N)cc21 |  | 14.2
COc1cccc2c1C(=O)c1c(O)c3c(c(O)c1C2=O)C[C@@](O)(C(=O)CO)CC3OC1CC(N2CCOC(OC)C2)C(O)C(C)O1 (some centres undefined) |  | -2.9
CC(O)CN1CCN(CC(=O)[O-])CCN(CC(=O)[O-])CCN(CC(=O)[O-])CC1.[Gd+3] (centres undefined) |  | 13.1
O=C1CCC[C@@H]2[C@H]3CCCN4CCC[C@@H](CN12)[C@@H]34 |  | 13.7
CN1CC[C@@]2(C)c3cc(OC(=O)Nc4ccccc4)ccc3N(C)[C@@H]12 |  | 10.3
COC1(CS(=O)c2ccccc2)CCN(CCc2c[nH]c3ccc(F)cc23)CC1 (centres undefined) |  | 6.46
O=C(Nc1ccc(Br)cc1)c1cc(Br)cc(Br)c1O | 15.5 µM (active) | 
CC(C)[N+](C)(CCC(C(N)=O)(c1ccccc1)c1ccccc1)C(C)C |  | 5.53
Oc1ccc([C@H]2CNCc3c2ccc(O)c3O)cc1O |  | 10
CC(C)N[C@@H]1CCn2c(=O)[nH]c3cccc(c32)[C@@H]1O |  | 14.5
O=C1C=CC[C@@H]2[C@H]3CCCN4CCC[C@@H](CN12)[C@@H]34 |  | 11
COP(=S)(OC)SCN1C(=O)c2ccccc2C1=O |  | -1.28
